# According to the antibiotic and cytotoxicity screens of Wong et al. (2023):
# Hit rate of the full screen: of about 39,000 compounds, about 3,300 (8.5%) were called active. Only a selection was taken, and actives are over-represented in it overall.
# Test system: HepG2
# Experiment: cytotoxicity call (relative viability < 0.9)
# Conditions: 10 µM
row,Compound,cytotoxicity call
1,O=C(CCCCCC(=O)Nc1ccccc1O)N/N=C/C[P+](c1ccccc1)(c1ccccc1)c1ccccc1,inactive
2,C[C@@H]1CCCCO[C@@H](CN(C)Cc2ccccc2)[C@H](C)CN([C@@H](C)CO)C(=O)c2cc(NC(=O)Nc3cccc4ccccc34)ccc2O1,inactive
3,C[C@H](CO)N1C[C@H](C)[C@H](CN(C)S(=O)(=O)c2ccc3c(c2)OCCCO3)OCc2cn(nn2)CCCC1=O,inactive
4,C[C@@H]1CCCCO[C@@H](CN(C)C(=O)Nc2ccc(F)cc2)[C@H](C)CN([C@H](C)CO)C(=O)c2cc(NC(=O)c3ccncc3)ccc2O1,inactive
5,COc1ccc(S(=O)(=O)N(C)C[C@@H]2Oc3ccc(NC(=O)Cn4cnnn4)cc3CC(=O)N([C@H](C)CO)C[C@H]2C)cc1,inactive
6,C[C@H]1CN([C@@H](C)CO)C(=O)c2cc(C#CC3(O)CCCC3)cnc2O[C@@H]1CN(C)S(=O)(=O)c1ccc(F)cc1,inactive
7,C[C@H](CO)N1C[C@H](C)[C@@H](CN(C)C(=O)Nc2ccc(C(F)(F)F)cc2)OCCCC[C@H](C)Oc2ccc(NC(=O)Cc3ccccc3)cc2C1=O,inactive
8,COc1ccc(S(=O)(=O)Nc2cccc3c2O[C@H](CN(C)Cc2ccc(-c4ccccc4)cc2)[C@H](C)CN([C@@H](C)CO)C3=O)cc1,inactive
9,Cc1nc(N)c(C(=O)O)nc1C,inactive
10,C[C@H]1CN([C@@H](C)CO)C(=O)Cc2cc(NS(=O)(=O)c3cccs3)ccc2O[C@@H]1CN(C)Cc1ccc(Cl)c(Cl)c1,inactive
11,C[C@@H]1CCCCO[C@@H](CN(C)S(=O)(=O)c2cccs2)[C@@H](C)CN([C@H](C)CO)C(=O)c2cc(NS(=O)(=O)c3ccc(Cl)cc3)ccc2O1,inactive
12,CC(=O)N1[C@@H]2Cn3c(ccc(-c4ccccc4)c3=O)[C@H]1[C@@H](C(=O)N1CCN(C)CC1)[C@@H]2CO,inactive
13,C[C@@H]1CN([C@@H](C)CO)C(=O)c2cc(NS(=O)(=O)c3ccccc3)ccc2O[C@@H]1CN(C)Cc1ccc(Cl)c(Cl)c1,active
14,C[C@H]1CN([C@@H](C)CO)C(=O)c2cc(NC(=O)Nc3ccc4c(c3)OCO4)ccc2O[C@H]1CN(C)C(=O)Nc1ccc(C(F)(F)F)cc1,inactive
15,C[C@@H]1CN([C@@H](C)CO)C(=O)Cc2cc(NC(=O)Nc3ccccc3)ccc2O[C@H]1CN(C)C(=O)Nc1cccc2ccccc12,inactive
16,C[C@@H]1CN([C@H](C)CO)C(=O)Cc2cc(NS(=O)(=O)c3ccc(Cl)cc3)ccc2O[C@H]1CN(C)Cc1ccc(Oc2ccccc2)cc1,active
17,CN(C)CC(=O)N[C@@H]1CC[C@H](CCNC(=O)C2CC2)O[C@H]1CO,inactive
18,C[C@H](CO)N1C[C@H](C)[C@H](CN(C)C(=O)Nc2ccc(C(F)(F)F)cc2)Oc2c(NC(=O)Nc3cccc4ccccc34)cccc2C1=O,inactive
19,C[C@H]1CN([C@@H](C)CO)C(=O)Cc2cc(NC(=O)Cc3cn(C)c4ccccc34)ccc2O[C@@H]1CN(C)Cc1ccc(C(=O)Nc2ccccc2N)cc1,inactive
20,COc1ccc2c3c(n(c2c1)C)[C@@H](CO)N(C[C@]13CCN(CC1)Cc1ccncc1)C(=O)CN1CCOCC1,inactive
21,COc1c(O)cc2c(c1O)[C@@H]1O[C@H](CO)[C@@H](O)[C@H](O)[C@H]1OC2=O,inactive
22,COc1ccc2c3c(n(c2c1)C)[C@@H](CO)N(C[C@]13CCN(CC1)CC1CCOCC1)C(=O)Cc1ccccn1,inactive
23,C[C@@H]1CN([C@@H](C)CO)C(=O)c2cc(C#Cc3ccncc3)cnc2O[C@H]1CN(C)S(=O)(=O)c1ccccc1F,active
24,C[C@@H]1CN([C@H](C)CO)C(=O)c2cc(C#CCN(C)C)cnc2O[C@@H]1CN(C)C(=O)CCN1CCCCC1,inactive

row,Compound,cytotoxicity call
1,C[C@H]1O[C@@H](O[C@H]2[C@@H](O)[C@@H](O)[C@@H](O[C@H]3CC[C@]4(C)[C@H]5CC=C6[C@H]7CC(C)(C)[C@H]8C[C@]7(C(=O)O8)[C@@H](O)C[C@]6(C)[C@@]5(C)CC[C@H]4C3(C)C)O[C@@H]2CO)[C@@H](O)[C@@H](O[C@H]2OC[C@@H](O)[C@@H](O)[C@@H]2O)[C@@H]1O,inactive
2,C[C@@H]1O[C@@H](O[C@@H]2[C@@H](O)[C@H](C)O[C@@H](OC[C@H]3O[C@@H](Oc4c(-c5ccc(O)c(O)c5)oc5cc(O)cc(O)c5c4=O)[C@@H](O)[C@@H](O)[C@@H]3O)[C@@H]2O)[C@H](O)[C@H](O)[C@H]1O,inactive
3,COc1ccc(NC(=O)N(C)C[C@H]2Oc3ccc(NC(=O)C4CC4)cc3CC(=O)N([C@H](C)CO)C[C@@H]2C)cc1,inactive
4,C[C@H]1CN([C@@H](C)CO)C(=O)c2cc(NS(=O)(=O)c3ccccc3)ccc2O[C@@H]1CN(C)C(=O)Nc1cccc2ccccc12,inactive
5,CO[C@@H]1CN(C)C(=O)c2cc(NC(=O)c3ccc(F)cc3)ccc2OC[C@H](C)N(C(=O)CN(C)C)C[C@@H]1C,inactive
6,CN(C)C=C(C=[N+](C)C)c1[nH]ncc1N,inactive
7,CN(C)CCCNC(=O)C[C@@H]1CC[C@@H]2[C@@H](COc3ccc(NS(C)(=O)=O)cc3C(=O)N2C)O1,inactive
8,C[C@@H]1CN([C@H](C)CO)C(=O)Cc2cc(NC(=O)Nc3ccc(C(F)(F)F)cc3)ccc2O[C@H]1CN(C)Cc1ccc(C(=O)O)cc1,inactive
9,Cc1noc(C)c1S(=O)(=O)Nc1ccc2c(c1)C(=O)N([C@H](C)CO)C[C@H](C)[C@@H](CN(C)S(C)(=O)=O)OCCCC[C@@H](C)O2,inactive
10,CCN1[C@H](C(=O)NCCc2cn(C)cn2)[C@@H](CO)[C@@H]2Cn3c(ccc(-c4ccncc4)c3=O)[C@@H]21,inactive
11,Cc1noc(C)c1S(=O)(=O)Nc1cccc2c1O[C@H](CN(C)C(=O)NC1CCCCC1)[C@H](C)CN([C@@H](C)CO)C2=O,inactive
12,O=C(C[C@@H]1CC[C@@H]2[C@H](COC[C@@H](O)CN2Cc2cc(F)ccc2F)O1)N[C@@H]1CCN(Cc2ccccc2)C1,inactive
13,C[C@H]1CN([C@@H](C)CO)C(=O)c2cccc(NC(=O)Nc3cccc4ccccc34)c2O[C@H]1CN(C)Cc1ccc(-c2ccccc2)cc1,inactive
14,C[C@H](CO)N1C[C@H](C)[C@H](CN(C)C(=O)Nc2cc(F)ccc2F)Oc2cc(/C=C/c3ccccc3)ccc2S1(=O)=O,inactive
15,C[C@@H]1CCCCO[C@H](CN(C)Cc2ccc(C(F)(F)F)cc2)[C@@H](C)CN([C@@H](C)CO)C(=O)c2cc(NC(=O)Nc3ccc(C(F)(F)F)cc3)ccc2O1,inactive
16,N=C(N)c1ccc(OCCCCCOc2ccc(C(=N)N)cc2)cc1.O=S(=O)(O)CCO.O=S(=O)(O)CCO,active
17,C[C@@H]1CN([C@@H](C)CO)C(=O)c2cccc(NC(=O)Nc3ccc(F)cc3)c2O[C@H]1CN(C)Cc1ccc(C(=O)Nc2ccccc2N)cc1,inactive
18,NC[C@H]1CCN(c2ccc(Oc3ccccc3)cc2)C1,active
19,Cc1ccc(S(=O)(=O)Nc2ccc3c(c2)C(=O)N([C@@H](C)CO)C[C@@H](C)[C@@H](CN(C)Cc2ccc(-c4ccccc4)cc2)O3)cc1,active
20,CNCc1cccc2ccccc12,inactive
21,C[C@@H]1CN([C@H](C)CO)C(=O)c2cc(NS(=O)(=O)c3ccc(Cl)cc3)ccc2O[C@@H]1CN(C)Cc1ccc(Oc2ccccc2)cc1,active
22,O=C(Nc1ccc(Cl)cc1C(=O)c1ccc(Cl)cc1)c1cc(Br)ccc1NS(=O)(=O)c1ccc(Cl)cc1,active
23,C[C@@H](N)C(=O)OC(C)(C)Cc1ccc(Cl)cc1,inactive
24,Cc1noc(C)c1NC(=O)Nc1ccc2c(c1)C(=O)N([C@H](C)CO)C[C@H](C)[C@H](CN(C)S(=O)(=O)c1ccc(F)cc1)OCCCC[C@H](C)O2,inactive

row,Compound,cytotoxicity call
1,COc1ccc(S(=O)(=O)Nc2ccc3c(c2)C(=O)N([C@@H](C)CO)C[C@@H](C)[C@@H](CN(C)CC2CC2)O3)cc1,inactive
2,COc1ccc(S(=O)(=O)Nc2ccc3c(c2)CC(=O)N([C@@H](C)CO)C[C@H](C)[C@@H](CN(C)C(=O)NC(C)C)O3)cc1,inactive
3,C[C@@H]1CN([C@H](C)CO)C(=O)c2cccc(NC(=O)C3CCOCC3)c2O[C@H]1CN(C)Cc1ccc(C(=O)O)cc1,inactive
4,C[C@@H]1CN([C@H](C)CO)C(=O)c2cccc(NC(=O)Nc3ccccc3)c2O[C@@H]1CN(C)Cc1ccc(Cl)c(Cl)c1,inactive
5,C[C@H](CO)N1C[C@H](C)[C@H](CN(C)S(=O)(=O)c2ccc(F)cc2)OCCCC[C@H](C)Oc2ccc(NC(=O)C3CCCCC3)cc2C1=O,inactive
6,Cc1ccc(S(=O)(=O)N[C@@H]2CC[C@@H](CC(=O)NCc3ccc(Cl)c(Cl)c3)O[C@@H]2CO)cc1,inactive
7,C[C@@H]1CN([C@H](C)CO)C(=O)c2cc(NS(=O)(=O)c3cccs3)ccc2O[C@H]1CN(C)Cc1ccc(Oc2ccccc2)cc1,inactive
8,O=c1[nH]c(=O)c2cc(Br)ccc2[nH]1,active
9,Cc1ccc(S(=O)(=O)N(C)C[C@H]2Oc3ccc(NC(=O)Nc4ccc(C(F)(F)F)cc4)cc3CC(=O)N([C@@H](C)CO)C[C@@H]2C)cc1,active
10,CNC[C@H]1Oc2ccc(NS(=O)(=O)c3cn(C)cn3)cc2CC(=O)N([C@@H](C)CO)C[C@H]1C,inactive
11,C[C@H]1CN([C@@H](C)CO)C(=O)c2cccc(NC(=O)C3CCCCC3)c2O[C@H]1CN(C)Cc1ccc(Oc2ccccc2)cc1,inactive
12,NC(=O)NCC#Cc1ccc2c(c1)[C@]1(C(=O)N2)[C@H](C(N)=O)[C@H]2C(=O)O[C@H](c3ccccc3)[C@H](c3ccccc3)N2[C@@H]1c1ccccc1OCCO,inactive
13,C[C@@H]1CN([C@H](C)CO)C(=O)c2cc(NC(=O)c3ccccc3)ccc2O[C@@H](C)CCCCO[C@@H]1CN(C)Cc1ccc(C(F)(F)F)cc1,inactive
14,COc1ccc2c3c([nH]c2c1)[C@@H](CO)N(C[C@]13CN(Cc2ccccc2)C1)S(=O)(=O)c1cn(cn1)C,inactive
15,C[C@H]1CN([C@@H](C)CO)C(=O)c2cccc(NC(=O)c3nc4ccccc4s3)c2O[C@H]1CN(C)Cc1ccc(Oc2ccccc2)cc1,active
16,O=C(C[C@H]1CC[C@@H]2[C@H](COC[C@H](O)CN2C(=O)C2CC2)O1)NCc1ccncc1,inactive
17,C[C@]1(C(=O)NCC(F)(F)F)c2ccccc2C(=O)N(Cc2cc(F)cc(C(F)(F)F)c2)[C@H]1c1ccc(CO)cc1,inactive
18,C[C@@H]1CCCCO[C@@H](CN(C)C(=O)Nc2ccccc2)[C@H](C)CN([C@@H](C)CO)C(=O)c2cc(NS(=O)(=O)c3ccc(F)cc3)ccc2O1,inactive
19,C[C@@H]1CCCCO[C@H](CN(C)C(=O)Nc2ccc(C(F)(F)F)cc2)[C@@H](C)CN([C@H](C)CO)C(=O)c2cc(NC(=O)Nc3ccc(F)cc3)ccc2O1,active
20,CCCOc1ccc2nc(NC(=O)OC)[nH]c2c1,active
21,C[C@H](CO)N1C[C@H](C)[C@H](CN(C)Cc2ccc(Oc3ccccc3)cc2)Oc2cc(Br)ccc2S1(=O)=O,inactive
22,C[C@@H]1CCCCO[C@H](CN(C)S(=O)(=O)c2ccc(Cl)cc2)[C@@H](C)CN([C@H](C)CO)C(=O)c2cc(NS(=O)(=O)c3ccccc3)ccc2O1,inactive
